Screens deposited in PubChem BioAssay by several laboratories.
esBAF inh: SWI/SNF esBAF complex inhibition; reporter increase, % at 12.5 µM; actives 2% (n = 350,000); mouse ES cells, Bmi1-luciferase knock-in reporter, 24 h; 100% = twice the neutral-well signal; AID 602393; in the data active = activation above about 40%; inconclusive = no clear call, values can overlap the other calls;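 note: a rise in the Bmi1 reporter signal indicates esBAF inhibition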
HSF1 activator: increases HSF-1 driven luciferase reporter signal; NIH3T3-HGL HSF-1 luciferase reporter, MG132, 8 h; 100% = twice DMSO control signal; activation, % at 9 µM; actives 1.7% (n = 300,000); AID 504408;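 active = mean replicate activation of at least 50% with a set share of replicates each reaching 50%; inconclusive = only one of those two conditions met; inactive = mean below 50% and too few replicates reaching it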
MITF TRPM1 HTS: increases MITF-driven TRPM1 promoter luciferase signal. SK-MEL-5 TRPM1-promoter luciferase, 24 h; % of positive control, neutral wells = 0. activation, % at 12.5 µM. actives 0.75% (n = 300,000). AID 588334;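 active = mean activation of at least 80% with every replicate also reaching 80%; inconclusive = mean reaches 80% but some replicate falls short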
HSF1 inhib: HSF1 inhibition. AID 2098. actives 0.77% (n = 300,000). NIH3T3-HGL HSE-luciferase, MG132-induced, luminescence 8 h; active compounds read low. activity change, negative = inhibition, % at 7.5 µM (by protocol);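 active = more than half of replicate wells show activity change below -50%, luminescence cut by over half; inconclusive = some wells, but at most half, below -50%; inactive = no replicate well below -50%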;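 note: luciferase reports HSF-1 transcriptional activity via heat shock element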
SMARCA2 act: increases SMARCA2 function in MMTV reporter cells; MG213 cells, MMTV-luciferase reporter, dexamethasone, overnight; activation, % at 9.1 µM; actives 1% (n = 370,000); AID 652017; in the data active = activation above about 7.8%
Wnt bcat act: Wnt/beta-catenin pathway activation; activation, % at 9.35 µM; Wnt/beta-catenin reporter cell assay, activator, plate reader; AID 743398; actives 1.2% (n = 300,000); in the data active = activation above about 30%, passing the limit was not always enough; inconclusive = no clear call, values can overlap the other calls
Numbers stand for hits. Only some compounds are listed: those with a hit (about 4.3% of all), similar ones and a draw of the others.

Screening C[C@@H]1CN([C@@H](C)CO)C(=O)c2cc(NC(=O)Nc3ccc4c(c3)OCO4)ccc2O[C@@H](C)CCCCO[C@@H]1CN(C)S(=O)(=O)c1cn(C)cn1 returned esBAF inh 46.8.
Cc1ccc2nc(SCc3nc4ccccc4c(=O)[nH]3)[nH]c2c1 was read as esBAF inh 51, HSF1 activator inconclusive, MITF TRPM1 HTS inactive, HSF1 inhib inactive, SMARCA2 act inactive and Wnt bcat act inactive.
For O=C(COc1ccc(Br)cc1)N1CCc2ccccc21 the results were HSF1 activator inactive, MITF TRPM1 HTS 99, HSF1 inhib inactive, SMARCA2 act inactive and Wnt bcat act inactive.
`Cc1ccc(OCC(=O)O)c(-n2nc3ccccc3n2)c1` gave esBAF inh inactive, HSF1 activator inactive, MITF TRPM1 HTS inactive, HSF1 inhib inactive and SMARCA2 act inactive.
For c1ccc(-n2nnc(-c3cccnc3)n2)cc1 the results were esBAF inh 58, HSF1 activator inactive, MITF TRPM1 HTS 91, HSF1 inhib inactive, SMARCA2 act inactive and Wnt bcat act inactive.
Screening O=C(C[C@H]1CC[C@@H]2[C@H](COC[C@@H](O)CN2C(=O)Cc2ccccc2)O1)NC1CCC1 returned esBAF inh inactive.
Screening COc1ccc(C2=CC(=O)CC(c3ccc(F)cc3)C2)cn1 (stereo not given) returned esBAF inh inactive, HSF1 activator 61, MITF TRPM1 HTS inactive, HSF1 inhib inactive, SMARCA2 act inactive and Wnt bcat act inactive.
Screening C[C@H](CO)N1C[C@H](C)[C@@H](CN(C)C(=O)CCCN(C)C)OCCCC[C@H](C)Oc2ccc(NC(=O)CCC(F)(F)F)cc2C1=O returned esBAF inh inactive.
CCOC(=O)c1c(C)[nH]c(C)c1S(=O)(=O)N1CCN(c2cccc(C)c2)C(C)C1 (stereo not given) was read as esBAF inh inactive, HSF1 activator 87, MITF TRPM1 HTS inactive, HSF1 inhib inactive, SMARCA2 act inactive and Wnt bcat act inactive.
`C[C@@H]1CN([C@@H](C)CO)C(=O)c2cc(NC(=O)Nc3ccc(C(F)(F)F)cc3)ccc2O[C@@H](C)CCCCO[C@H]1CN(C)S(=O)(=O)c1ccc(Cl)cc1` gave esBAF inh inactive.
Screening O=C(NNC1=C(C(=O)C(F)(F)F)CCC1)c1cccc(Cl)c1 returned esBAF inh inactive, HSF1 activator inactive, MITF TRPM1 HTS inactive, HSF1 inhib inactive and SMARCA2 act inactive.
Screening COCC(=O)N[C@@H]1CC[C@@H](CC(=O)NCc2ccccc2OC)O[C@@H]1CO returned esBAF inh inactive.
COc1ccc(-c2csc(C(O)c3cccnc3)n2)cn1 (stereo not given) was read as esBAF inh inactive, SMARCA2 act inactive and Wnt bcat act inactive.
For C/C(CC(=O)Nc1ccc(C)c(Cl)c1)=N\NC(=O)c1ccccn1 the results were esBAF inh inactive, HSF1 activator 206, MITF TRPM1 HTS inactive, HSF1 inhib inactive, SMARCA2 act inactive and Wnt bcat act inactive.
For CO[C@H]1CN(C)C(=O)c2cc(NC(=O)Nc3ccc(Cl)cc3)ccc2OC[C@@H](C)N(C(=O)Nc2c(C)noc2C)C[C@@H]1C the results were esBAF inh inactive.
`O=C(/C(=C/c1ccc(Cl)cc1)c1nc2ccccc2[nH]1)c1cccs1` gave esBAF inh 76.4, HSF1 activator 240.6, MITF TRPM1 HTS inactive and HSF1 inhib inactive.
Screening O=C(NCCc1c[nH]c2ccccc12)c1ccc(Cl)cc1 returned esBAF inh inactive, HSF1 activator 59, HSF1 inhib inactive, SMARCA2 act inactive and Wnt bcat act inactive.
`C[C@@H]1CN([C@H](C)CO)C(=O)c2cccc(NS(=O)(=O)c3cn(C)cn3)c2O[C@H]1CN(C)S(=O)(=O)c1cccs1` gave esBAF inh inactive.
C[C@@H]1CN([C@H](C)CO)C(=O)c2cc(NC(=O)Nc3ccc4c(c3)OCO4)ccc2O[C@@H]1CN(C)S(=O)(=O)c1cccs1 was read as esBAF inh inactive.
For CCOc1cc(/C=N/NC(=O)c2nnn(-c3nonc3N)c2C)ccc1OCc1ccc(F)cc1 the results were esBAF inh inactive, HSF1 activator inactive, MITF TRPM1 HTS inactive, HSF1 inhib inactive, SMARCA2 act inactive and Wnt bcat act inactive.
`CO[C@@H]1CN(C)C(=O)c2ccc(NC(=O)Nc3ccc(F)cc3)cc2OC[C@@H](C)N(C(=O)c2cnccn2)C[C@H]1C` gave esBAF inh inactive.
For CCOc1ccc(CCNC(=O)CN(C)S(=O)(=O)c2ccc3c(c2)CCC(=O)N3)cc1OCC the results were esBAF inh inactive, HSF1 activator inactive, MITF TRPM1 HTS inactive, HSF1 inhib -54.3 and SMARCA2 act inactive.
For C[C@@H]1CN([C@@H](C)CO)C(=O)c2cccc(NC(=O)c3ccncc3)c2O[C@@H]1CN(C)C(=O)NC1CCCCC1 the results were esBAF inh inactive.
`COCCN(C(=O)CCC(=O)Nc1cc(C)on1)C(C(=O)NC(C)(C)C)c1ccccc1Cl` (stereo not given) gave esBAF inh inactive, HSF1 activator inactive, MITF TRPM1 HTS inactive, HSF1 inhib inactive, SMARCA2 act 7.8 and Wnt bcat act inactive.
Screening O=C(OCc1nc2ccsc2c(=O)[nH]1)c1ccc(Cl)nc1 returned esBAF inh inactive, HSF1 activator inactive, MITF TRPM1 HTS inactive, HSF1 inhib inactive, SMARCA2 act inactive and Wnt bcat act 41.
`O=C(COc1ccccc1)Nc1nnc(C23CC4CC(CC(C4)C2)C3)s1` gave esBAF inh 48, HSF1 activator inactive, HSF1 inhib inactive, SMARCA2 act inactive and Wnt bcat act inactive.
For CN(C)/C=C/C(=O)c1ccc(Oc2ccccc2)cc1 the results were esBAF inh 50.9, HSF1 activator inactive, MITF TRPM1 HTS inactive, HSF1 inhib inactive, SMARCA2 act inactive and Wnt bcat act inactive.
For CSc1ncccc1C(=O)OCC(=O)NC1CCCCC1 the results were esBAF inh inactive, MITF TRPM1 HTS inactive, SMARCA2 act inactive and Wnt bcat act inactive.
Screening O=C(Nc1ccc2c(c1)[C@H]1C[C@@H](CC(=O)N3CCc4ccccc4C3)O[C@H](CO)[C@H]1O2)C1CCC1 returned esBAF inh inactive.
Cc1cc(C)n2ncc(/C(N)=N/OC(=O)c3ccccc3F)c2n1 was read as HSF1 activator inactive, MITF TRPM1 HTS inconclusive, HSF1 inhib inactive, SMARCA2 act inactive and Wnt bcat act 38.
Screening O=C1c2ccccc2NC(c2ccc(-c3cccc(F)c3)o2)N1O (stereo not given) returned esBAF inh 84.4, MITF TRPM1 HTS inconclusive, SMARCA2 act inactive and Wnt bcat act 45.7.
For C(=N\NCc1ccccc1)/c1ccc2ncccc2c1 the results were HSF1 activator inactive, HSF1 inhib inactive, SMARCA2 act inactive and Wnt bcat act 30.6.
N/C(=N\O)c1ccc(NC(=O)c2cccs2)cc1 was read as esBAF inh inactive, HSF1 activator inactive, MITF TRPM1 HTS inactive, HSF1 inhib inactive, SMARCA2 act inactive and Wnt bcat act 40.
Clc1ccc(-n2nnc(-c3cccnc3Cl)n2)cc1Cl was read as esBAF inh 55, HSF1 activator inactive, MITF TRPM1 HTS 95, HSF1 inhib inactive, SMARCA2 act inactive and Wnt bcat act inactive.
CCN1CCN(C(=O)c2ccc(-c3nc4ccccc4s3)s2)CC1 was read as esBAF inh inactive, HSF1 activator inactive, MITF TRPM1 HTS inactive, HSF1 inhib inactive, SMARCA2 act inactive and Wnt bcat act 49.
